# Data from ChEMBL document CHEMBL3988442, “University of Dundee, Small-Polar-MMV Screening Library” (2021).
# In all, about 48,000 compounds went through this assay and about 13,000 (27%) showed an effect of 50% or more. This is one part of the list.
# Tested on: Wolbachia pipientis
# Experiment: Anti-Wolbachia Cell-Based Screen
# Type: functional
# Design: scale not given: in the data most compounds retested in dose-response had high values
# Details: 5 µM
row,Compound,Percent Effect [%]
1,Cc1ccc(CN2CCCC3(CCCC(=O)N3C)C2)s1.O=C(O)C(F)(F)F (stereo not drawn),5.855
2,CN(Cc1ccccn1)C(=O)Nc1cc(C(F)(F)F)c[nH]c1=O,11.49
3,COc1cccc(CCCNC(=O)N2CCC(O)(C(F)(F)F)C2)c1 (stereo not drawn),-22.68
4,Cc1nccn1CCCN1CCC2(CCC(=O)N(CC3CC3)C2)CC1,94.75
5,CC(C)(C)c1cnc(CN2CCC(NC(=O)C3CCOCC3)CC2)o1,-13.41
6,CN1CCN(C2CCN(Cc3nc(-c4ccoc4)no3)CC2)C1=O,101.9
7,Cc1nonc1-c1nc(C(C)C)nn1-c1ccc2c(c1)OCO2,-15.14
8,Cc1cccc2c1cnn2CCC(=O)NCC(=O)N(C)C,14.92
9,COCCc1noc(CN2CCN(c3ccc(OC)cc3)C(=O)C2C)n1 (stereo not drawn),97.33
10,Cc1ccc(NC2(C(=O)NCCCN)CCCC2)cc1,-6.352
11,O=C(N1CCOCC1)N1CCc2[nH]nc(COc3cccc(Cl)c3)c2C1,2.718
12,Cc1ncsc1C(=O)NCCOc1ncc(Cl)cc1Cl,21.09
13,CC(C)Nc1oc(-c2ccc(S(=O)(=O)N(C)C)o2)nc1C#N,118.4
14,Cc1csc(CCCNC(=O)NC2CC(=O)N(C(C)(C)C)C2)n1 (stereo not drawn),79.6
15,O=C(CN1CCCC(c2ccc(C(=O)O)cc2)C1)NC1CC1 (stereo not drawn),-9.643
16,Cc1ccc(Oc2ncccc2C(=O)N(C)CCCN(C)C)cc1,116.5
17,CC(NCc1cccc(S(=O)(=O)N(C)C)c1)c1cccnc1 (stereo not drawn),-5.764

row,Compound,Percent Effect [%]
1,Cc1nsc(N2CCCN(c3ccc(C#N)cn3)CC2)n1,7.107
2,CCN(CCCN1CCOCC1)C(=O)c1cnn(CC)c1,-6.092
3,CCOCC(=O)NCC1(NC(C)c2ccccc2)CCOCC1 (stereo not drawn),-5.882
4,O=C(O)c1cccnc1CN1CCCCC1CCc1cccs1 (stereo not drawn),113
5,CCN1C(=O)C2(CCOCC2)c2cc(NC(=O)c3cc(C)n[nH]3)ccc21,-4.188
6,Cc1nn(C)c(Oc2cccc(F)c2)c1NC(=O)C1CCCO1 (stereo not drawn),1.382
7,Cn1cc(C(=O)N2CCOc3ccccc32)ccc1=O,-9.078
8,Cn1ncc2c(=O)[nH]c(CN3CCCC3Cc3ccccc3)nc21 (stereo not drawn),-2.22
9,O=C(CO)N1CCC(F)(F)C2(CCN(c3ccccc3)C2)C1.O=C(O)C(F)(F)F (stereo not drawn),5.936
10,O=C(Nc1ccc(CC(=O)N2CCSCC2)cc1)NC1CC1,1.128
11,Cc1noc(C)c1CNC(=O)N1CCC(CN2CCC(C)CC2)CC1,0.5097
12,Cc1noc(C)c1C1CCCN1C(=O)CN1CC2(CCNCC2)OC1=O (stereo not drawn),-18.41
13,COc1ccccc1C(CNC(=O)NCc1cc[nH]n1)N1CCCC1 (stereo not drawn),5.725
14,CN(CC(=O)NC(Cc1ccsc1)c1cccnc1)Cc1cccnc1.Cl (stereo not drawn),75.58
15,OCC1CCCN1c1cc(NCc2ccsc2)ncn1 (stereo not drawn),106
16,CCn1nnnc1-c1cccc(NC(=O)COC2CCCC2)c1,5.943
